# Several values for one entry are separate records, joined by “and”; a condition that tells them apart may be missing. Identical values can stand only once. Values without a mark were called inactive. Results filed as inconclusive are left out. Entries that show only a call come without a potency. Activity calls are given as the source filed them. Unless noted, the call rests on the fitted dose curve; in most records, active means well fitted curve in the direction sought with a large enough effect in the repeat runs; inconclusive means weak or mixed curves; inactive means no such curve, though single readings can be large; an effect the other way counts as inactive or inconclusive.
# Assays:
# [1] = qHTS assay to identify small molecule agonists of H2AX (AID 1224845; active means well fitted activation curve with a large enough effect in the signal ratio in the repeat runs, not every such curve was filed as active; the % refers to the signal ratio; further: potency means the concentration at half of the fitted maximal effect)
# Summary of the method: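 Phospho-H2AX Ser139 measured by HTRF (ex 320 nm; em 665 and 620 nm) after 24 hr antibody incubation. Compounds, 15 concentrations, 0.76% DMSO, were applied to CHO-K1 cells for 3hr at 37C before lysis.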
# [2] = qHTS assay to identify small molecule agonists of the hypoxia (HIF-1) signaling pathway (AID 1224846; active means well fitted activation curve with a large enough effect in the signal ratio in the repeat runs, not every such curve was filed as active; the % refers to the signal ratio)
# Summary of the method: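 A low-serum medium (0.5% dialyzed FBS) holding 2,000 HRE-bla ME-180 cells per well is preincubated for 5 hrs, dosed with compounds by pintool, and kept a further 17 hrs at 37C, 5% CO2 before CCF4-AM FRET detection of beta-lactamase.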
# [3] = qHTS assay to identify small molecule agonists of H2AX - cell viability counter screen (AID 1224847; calls by dose curve; further: nearly all actives have a fitted effect of over 30% in size; further: potency means the concentration at half of the fitted maximal effect;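 on activity change, negative = cytotoxicity: wild-type CHO-K1 cells; top concentration of the series differs between compounds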)
# Summary of the method: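 Cells plated first: CHO-K1, 1000 per well in 10% FBS medium, incubated overnight at 37C. Then 15-point compound titration added (final DMSO 0.76%) for 3 hr. Finally CellTiter-Glo added and luminescence read.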
# [4] = qHTS RealTime-Glo MT Cell Viability Assay in HepG2 cells - 24 hour (AID 1224867); further: nearly all actives have a fitted effect of over 50% in size; further: potency means the concentration at half of the fitted maximal effect
# Summary of the method: (§1)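 Cells + NanoLuc/prosubstrate dispensed (600 cells/well) → 5 h at 37 C/5% CO2 → compounds in DMSO transferred → 40 h incubation at 37 C, luminescence read at 0, 8, 16, 24, 32, 40 h.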
# [5] = qHTS RealTime-Glo MT Cell Viability Assay in HEK293 cells - 32 hour (AID 1224868); further: nearly all actives have a fitted effect of over 50% in size; further: potency means the concentration at half of the fitted maximal effect
# Summary of the method: (§2)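 Tox21 10K qHTS, HEK293, 600 cells/well, RealTime-Glo reagent co-dispensed with cells; 5 h preincubation, compound by pintool, 37 C, luminescence at 0–40 h.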
# [6] = A CellTox Green Cytotoxicity Assay to monitor cytotoxicity in HEK293 cells - 0 hour (AID 1224869); further: nearly all actives have a fitted effect of over 50% in size
# Summary of the method: (§3)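 Fluorescence intensity, read at 0, 8, 16, 24, 32 and 40 h of compound treatment, reflected dye binding to DNA of dead HEK293 cells; compounds (23 nL, DMSO) were added 5 h after plating cells with reagent.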
# [7] = qHTS RealTime-Glo MT Cell Viability Assay in HepG2 cells - 40 hour (AID 1224870); further: nearly all actives have a fitted effect of over 50% in size; further: potency means the concentration at half of the fitted maximal effect
# Summary of the method: (§4)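 Real-time viability: cells seeded at 600 per well together with NanoLuc and cell-permeant prosubstrate, compounds added after 5 h incubation. Luminescence tracked at 0, 8, 16, 24, 32 and 40 h of exposure.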
# [8] = A CellTox Green Cytotoxicity Assay to monitor cytotoxicity in HEK293 cells - 40 hour (AID 1224871); further: nearly all actives have a fitted effect of over 45% in size; further: potency means the concentration at half of the fitted maximal effect
# Summary of the method: as §3
# [9] = qHTS RealTime-Glo MT Cell Viability Assay in HEK293 cells - 16 hour (AID 1224872); further: nearly all actives have a fitted effect of over 50% in size; further: potency means the concentration at half of the fitted maximal effect; on activity change, negative = cytotoxicity: top concentration of the series differs between compounds
# Summary of the method: as §2
# [10] = qHTS RealTime-Glo MT Cell Viability Assay in HepG2 cells - 8 hour (AID 1224873); further: nearly all actives have a fitted effect of over 55% in size; further: potency means the concentration at half of the fitted maximal effect
# Summary of the method: as §4
# [11] = qHTS RealTime-Glo MT Cell Viability Assay in HEK293 cells - 40 hour (AID 1224874); details: RealTime-Glo luminescence; max response: active compounds read low; further: nearly all actives have a fitted effect of over 50% in size; further: potency means the concentration at half of the fitted maximal effect
# Summary of the method: (§5)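 Viable HEK293 cells reduce a cell-permeant prosubstrate; the product diffuses out and is consumed by NanoLuc in the medium to give light. Compounds went in after a 5 h incubation and plates were read over the treatment course.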
# [12] = A CellTox Green Cytotoxicity Assay to monitor cytotoxicity in HEK293 cells - 24 hour (AID 1224875); further: nearly all actives have a fitted effect of over 45% in size; further: potency means the concentration at half of the fitted maximal effect
# Summary of the method: as §3
# [13] = A CellTox Green Cytotoxicity Assay to monitor cytotoxicity in HepG2 cells - 16 hour (AID 1224876); further: nearly all actives have a fitted effect of over 45% in size; further: potency means the concentration at half of the fitted maximal effect
# Summary of the method: (§6)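 Using 1536-well format, dye-containing HepG2 suspension was seeded, allowed 5 h at 37 C/5% CO2, dosed by pintool with compounds, positive and negative controls, and imaged for fluorescence across 40 h.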
# [14] = qHTS RealTime-Glo MT Cell Viability Assay in HepG2 cells - 32 hour (AID 1224877); further: nearly all actives have a fitted effect of over 55% in size; further: potency means the concentration at half of the fitted maximal effect
# Summary of the method: as §1
# [15] = A CellTox Green Cytotoxicity Assay to monitor cytotoxicity in HepG2 cells - 24 hour (AID 1224878); further: nearly all actives have a fitted effect of over 45% in size; further: potency means the concentration at half of the fitted maximal effect
# Summary of the method: as §6
# [16] = A CellTox Green Cytotoxicity Assay to monitor cytotoxicity in HepG2 cells - 40 hour (AID 1224879); further: nearly all actives have a fitted effect of over 40% in size; further: potency means the concentration at half of the fitted maximal effect
# Summary of the method: as §6
# [17] = qHTS RealTime-Glo MT Cell Viability Assay in HEK293 cells - 0 hour (AID 1224880)
# Summary of the method: as §5
# [18] = A CellTox Green Cytotoxicity Assay to monitor cytotoxicity in HEK293 cells - 32 hour (AID 1224881); further: nearly all actives have a fitted effect of over 40% in size; further: potency means the concentration at half of the fitted maximal effect
# Summary of the method: as §3
# [19] = qHTS assay to identify small molecule antagonists of the estrogen related receptor (ERR) signaling pathway from Tox21 library (AID 1224848); further: nearly all actives have a fitted effect of over 50% in size; further: potency means the concentration at half of the fitted maximal effect
# Summary of the method: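 Reading was by luminescence 30 min after ONE-Glo addition. Before that, ERR cells at 2,000 per well had rested 6 h at 37 C/5% CO2 and then received pin-tooled compounds in DMSO for 18 h at 37 C.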
# [20] = qHTS assay to identify small molecule agonists of the estrogen related receptor (ERR) signaling pathway from Tox21 library (AID 1224849; calls by dose curve; further: nearly all actives have a fitted effect of over 15% in size); details: ERR reporter cell line, ONE-Glo luciferase, 18 h; at 92.4 µM (top of the series) unless noted
# Summary of the method: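 Screening used an NTP-provided ERR luciferase cell line. Compounds in DMSO were added 6 h after seeding and left 18 h at 37 C before a 30 min ONE-Glo step and luminescence reading.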
smiles,measurement,setting,value
N#Cc1ccc(O)cc1,Potency,[1],inactive
same,outcome,[2],inactive
same,Potency,[3],inactive
same,Potency,[4],inactive
same,Potency,[5],inactive
same,Potency,[6],inactive
same,Potency,[7],inactive
same,Potency,[8],inactive
same,Potency,[9],inactive
same,Potency,[10],inactive
same,max response,[11],-7.33%
same,Potency,[12],inactive
same,Potency,[13],inactive
same,Potency,[14],inactive
same,Potency,[15],inactive
same,Potency,[16],inactive
same,Potency,[17],inactive
same,Potency,[18],inactive
N#CCCO,Potency,[1],inactive
same,outcome,[2],inactive
same,Potency,[3],inactive
same,Potency,[4],inactive
same,Potency,[5],inactive
same,Potency,[6],inactive
same,Potency,[7],inactive
same,Potency,[8],inactive
same,Potency,[9],inactive
same,Potency,[10],inactive
same,max response,[11],5.8%
same,Potency,[12],inactive
same,Potency,[13],inactive
same,Potency,[14],inactive
same,Potency,[16],inactive
same,Potency,[17],inactive
same,Potency,[18],inactive
c1ccc(OCC2CO2)cc1 (stereo not given),Potency,[1],inactive
same,outcome,[2],inactive
same,Potency,[3],inactive
same,Potency,[4],inactive
same,Potency,[5],inactive
same,Potency,[6],inactive
same,Potency,[7],inactive
same,Potency,[8],inactive
same,Potency,[9],inactive
same,Potency,[10],inactive
same,max response,[11],7.88%
same,Potency,[12],inactive
same,Potency,[13],inactive
same,Potency,[15],inactive
same,Potency,[16],inactive
same,Potency,[17],inactive
same,Potency,[18],inactive
N#CCCSCCC#N,Potency,[1],inactive
same,outcome,[2],inactive
same,Potency,[3],inactive
same,Potency,[4],inactive
same,Potency,[5],inactive
same,Potency,[6],inactive
same,Potency,[7],inactive
same,Potency,[8],inactive
same,Potency,[9],inactive
same,Potency,[10],inactive
same,max response,[11],8.18%
same,Potency,[12],inactive
same,Potency,[13],inactive
same,Potency,[14],inactive
same,Potency,[16],inactive
same,Potency,[17],inactive
same,Potency,[18],inactive
O=C(CCl)C(Cl)Cl,Potency,[1],40.5 µM (active)
same,Potency,[3],inactive
same,Potency,[19],43.7 µM (active)
same,"activity change, positive = activation",[20],-73%
same,Potency,[5],17.5 µM (active)
same,Potency,[6],inactive
same,Potency,[8],24.8 µM (active)
same,Potency,[9],17.5 µM (active)
same,Potency,[10],inactive
same,Potency,[11],17.5 µM (active)
same,Potency,[13],inactive
same,Potency,[16],49.4 µM (active)
same,Potency,[17],inactive
same,Potency,[18],27.8 µM (active)
CSCCCN=C=S,Potency,[1],inactive
same,Potency,[3],inactive
same,Potency,[19],inactive
same,"activity change, positive = activation",[20],-13.5%
same,Potency,[4],inactive
same,Potency,[10],inactive
same,Potency,[12],inactive
same,Potency,[14],inactive
same,Potency,[17],inactive
same,Potency,[18],inactive
N#CSCSC#N,Potency,[1],15.8 µM (active)
same,Potency,[3],51.6 µM (active) and 50 µM (active)
same,Potency,[19],27.9 µM (active) and 60.5 µM (active)
same,"activity change, positive = activation",[20],-81.6% and -76.5%
same,Potency,[4],50.1 µM (active) and 19.3 µM (active)
same,Potency,[5],12.6 µM (active) and 21.7 µM (active)
same,Potency,[6],inactive
same,Potency,[8],19.3 µM (active)
same,Potency,[9],12.6 µM (active) and 15.3 µM (active)
same,Potency,[10],21.7 µM (active)
same,Potency,[11],11.2 µM (active) and 21.7 µM (active)
same,Potency,[12],54.4 µM (active)
same,Potency,[13],56.2 µM (active) and 24.3 µM (active)
same,Potency,[14],50.1 µM (active) and 19.3 µM (active)
same,Potency,[15],50.1 µM (active) and 19.3 µM (active)
same,Potency,[16],39.8 µM (active) and 17.2 µM (active)
same,Potency,[17],inactive
same,Potency,[18],43.2 µM (active)
CCCOCC(=Nc1ccc(Cl)cc1C(F)(F)F)n1ccnc1,Potency,[1],inactive
same,outcome,[2],inactive
same,Potency,[3],101 µM (active)
same,Potency,[5],48.9 µM (active)
same,Potency,[8],48.9 µM (active)
same,Potency,[9],43.6 µM (active)
same,Potency,[11],48.9 µM (active)
same,Potency,[12],48.9 µM (active)
same,Potency,[13],43.6 µM (active)
same,Potency,[15],43.6 µM (active)
same,Potency,[16],43.6 µM (active)
same,Potency,[17],inactive
same,Potency,[18],48.9 µM (active)
c1ccc2cc3c(cc2c1)-c1cccc2cccc-3c12,Potency,[1],inactive
same,Potency,[3],inactive
same,Potency,[19],inactive
same,Potency,[4],inactive
same,Potency,[5],inactive
same,Potency,[6],inactive
same,Potency,[7],inactive
same,Potency,[8],inactive
same,Potency,[9],inactive
same,Potency,[10],inactive
same,Potency,[12],inactive
same,Potency,[13],inactive
same,Potency,[14],inactive
same,Potency,[15],inactive
same,Potency,[17],inactive
same,Potency,[18],inactive
COC12CC[C@@]3(C[C@@H]1C(C)(O)C(C)(C)C)[C@H]1Cc4ccc(O)c5c4[C@@]3(CCN1CC1CC1)[C@H]2O5 (stereo not given in full),Potency,[1],56.3 µM (active)
same,Potency,[3],28.2 µM (active)
same,Potency,[19],27.1 µM (active)
same,"activity change, positive = activation",[20],-68%
same,Potency,[4],43.4 µM (active)
same,Potency,[5],24.4 µM (active)
same,Potency,[6],inactive
same,Potency,[7],48.6 µM (active)
same,Potency,[8],24.4 µM (active)
same,Potency,[9],24.4 µM (active)
same,Potency,[10],43.4 µM (active)
same,Potency,[11],24.4 µM (active)
same,Potency,[12],38.6 µM (active)
same,Potency,[13],43.4 µM (active)
same,Potency,[14],48.6 µM (active)
same,Potency,[16],24.4 µM (active)
same,Potency,[17],inactive
same,Potency,[18],38.6 µM (active)
C[CH2][Hg][N]1C(=O)C2C(C1=O)C1(Cl)C(Cl)=C(Cl)C2(Cl)C1(Cl)Cl (stereo not given),Potency,[1],10.7 µM (active)
same,Potency,[3],13.5 µM (active)
same,"activity change, positive = activation",[20],-76.3% [at 19 µM]
same,Potency,[4],6.57 µM (active)
same,Potency,[5],2.33 µM (active)
same,cytotoxicity,[6],-0.189% [at 15.8 µM]
same,Potency,[7],6.57 µM (active)
same,Potency,[8],4.65 µM (active)
same,Potency,[9],2.61 µM (active)
same,Potency,[10],7.37 µM (active)
same,Potency,[11],2.08 µM (active)
same,Potency,[12],4.65 µM (active)
same,Potency,[13],6.57 µM (active)
same,Potency,[14],6.57 µM (active)
same,Potency,[15],7.37 µM (active)
same,Potency,[16],6.57 µM (active)
same,"activity change, negative = cytotoxicity",[17],-4.29% [at 15.8 µM]
same,Potency,[18],4.65 µM (active)
CC(=O)C(Cl)(Cl)Cl,Potency,[1],inactive
same,Potency,[3],30.8 µM (active)
same,Potency,[19],5.9 µM (active)
same,"activity change, positive = activation",[20],-67.8%
same,Potency,[4],inactive
same,Potency,[6],inactive
same,Potency,[8],inactive
same,Potency,[10],inactive
same,Potency,[13],inactive
same,Potency,[14],inactive
same,Potency,[16],inactive
same,Potency,[18],inactive
C[C@]12CC[C@@H]3c4ccc(OC(=O)N(CCCl)CCCl)cc4CC[C@H]3[C@@H]1CC[C@@H]2O,Potency,[1],inactive
same,Potency,[3],inactive
same,Potency,[19],inactive
same,"activity change, positive = activation",[20],-21.8% [at 42.5 µM]
same,Potency,[4],inactive
same,Potency,[5],inactive
same,Potency,[6],inactive
same,Potency,[9],inactive
same,Potency,[10],inactive
same,max response,[11],-6.19%
same,Potency,[12],inactive
same,Potency,[13],inactive
same,Potency,[14],inactive
same,Potency,[15],inactive
same,Potency,[16],inactive
same,Potency,[17],inactive
same,Potency,[18],inactive

# Reference: PubChem BioAssay (Tox21)
